Over roughly 39,000 sequences, “fluorescence intensity (a.u.)” has its median near 4,300; the highest 2% begin near 39,000. What follows is part of a selection rich in the highest values, with near analogues and random picks from the rest.
Each sequence was assayed against T1, OsSMF1 (Oryza sativa, UniProt Q6ZLB0 1-436) (assay: protein-binding microarray (RPBM); PBS, 2% BSA, 51.3 ng/ul salmon testes DNA, 50 uM zinc acetate, 200 nM TF, 25 C, 1 h; high values mean tight binding). Details: protein: recombinant; tags: N-terminal polyhistidine and DsRed monomer fusion (pET32a); chain copies: 2; label: CyDye5-dUTP incorporated in the synthesized complementary strand; 3' TTTTT single-stranded linker to array surface; dsDNA, one strand shown.
T1 sequence: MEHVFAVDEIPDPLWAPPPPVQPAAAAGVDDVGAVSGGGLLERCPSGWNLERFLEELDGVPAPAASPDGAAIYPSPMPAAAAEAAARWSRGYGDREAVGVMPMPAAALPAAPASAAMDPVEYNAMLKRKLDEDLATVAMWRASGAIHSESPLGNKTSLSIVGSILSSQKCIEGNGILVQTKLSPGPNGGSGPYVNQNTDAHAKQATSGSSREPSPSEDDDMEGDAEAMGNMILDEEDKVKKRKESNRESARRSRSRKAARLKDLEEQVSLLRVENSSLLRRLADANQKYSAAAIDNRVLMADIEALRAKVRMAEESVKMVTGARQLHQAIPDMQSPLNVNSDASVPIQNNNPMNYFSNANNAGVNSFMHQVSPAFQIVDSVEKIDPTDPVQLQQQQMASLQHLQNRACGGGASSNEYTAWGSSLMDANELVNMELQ
Outline: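 Transcription factors were made in E. coli BL21-CodonPlus as N-terminal fusions to a polyhistidine tag and DsRed, then purified on Ni–NTA. After primer extension with Cy5-dUTP and blocking with 2% BSA, a custom Agilent array was exposed for 1 h at 25 °C to 200 nM protein in PBS, 2% BSA, salmon testes DNA and 50 µM zinc acetate. Washed arrays were scanned on an Axon 4000B, and the binding signal is per-feature fluorescence intensity in arbitrary units.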
For “GGTTGAAGTTAATACGTGCCAAATCTATAACTTTATTCCGCGGAGTCACCTAGTGCAG”, the binding signal was 3300 fluorescence intensity (a.u.).
With “TTCTTCTTCTATTCCACGTCCACGTGTATGGCCAGGAGTTCGGAGTCACCTAGTGCAG” the binding signal was 16100 fluorescence intensity (a.u.).
In the case of “CTCCAGCATCGCCACCGGGTCCCCGTACGGGTTCTTCGGGCGGAGTCACCTAGTGCAG”, the binding signal is reported as 3620 fluorescence intensity (a.u.).
With “CTCTGCTCTCAAATGCTCTGTGTGCGATCAGGTATTCATGCGGAGTCACCTAGTGCAG” the binding signal was 3270 fluorescence intensity (a.u.).
For “ACCGAGTAGATCACTTCCGTGCAAGTTGGTTGACAAGTATCGGAGTCACCTAGTGCAG”, the binding signal was 3480 fluorescence intensity (a.u.).
“CTGGACACCTCACGAAGTCTCAAACTGCTGTTTGTTCTCACGGAGTCACCTAGTGCAG” was tested, and the binding signal was 4230 fluorescence intensity (a.u.).
For “ATATGGCCTTCGGTGGTATCCACGTAGAGCTTTACGTTAACGGAGTCACCTAGTGCAG”, the binding signal was 4810 fluorescence intensity (a.u.).
“CACCCGCGTGTATGCCAGCTAGGCTTGGCTCCGACGTGGACGGAGTCACCTAGTGCAG” was tested, and the binding signal was 4790 fluorescence intensity (a.u.).
In the case of “GCAGCCACGACGCCCGCCAATGCTGCCGCCGCCATCGATGCGGAGTCACCTAGTGCAG”, the binding signal is reported as 5300 fluorescence intensity (a.u.).
In the case of “AGAATTTGTTCGTCACCCATATATCGGCGTCATGACCTCGCGGAGTCACCTAGTGCAG”, the binding signal is reported as 3510 fluorescence intensity (a.u.).
With “GTCGGATCCCCGCGCAATCATACACACGTGTCGCCGTCGCCGGAGTCACCTAGTGCAG” the binding signal was 8730 fluorescence intensity (a.u.).
In the case of “TTAGGACCATAATATCTAATGTTACATGCCACGTACCAAACGGAGTCACCTAGTGCAG”, the binding signal is reported as 7280 fluorescence intensity (a.u.).
In the case of “GCCGCCCGCGCGCGACCGCGTGACGTCGCAGCCGCACCGACGGAGTCACCTAGTGCAG”, the binding signal is reported as 6080 fluorescence intensity (a.u.).
For “GATCAAACCAGCGGCAGATGAGGGCGCAAAGAGAAAGAGCCGGAGTCACCTAGTGCAG”, the binding signal was 4210 fluorescence intensity (a.u.).
In the case of “AGAGGGGCAGAGAGAGAGAGTGAGTGAGAAAGAGATCAAGCGGAGTCACCTAGTGCAG”, the binding signal is reported as 56600 fluorescence intensity (a.u.).
In the case of “TTGGGCGGCGGTGCGGGGAGGCTGAGGGGCGGCGCCGGCGCGGAGTCACCTAGTGCAG”, the binding signal is reported as 3580 fluorescence intensity (a.u.).
With “GCCGCTTCGATGCTGGCGGCAGGGTGGGGCGGGGATGCCTCGGAGTCACCTAGTGCAG” the binding signal was 6170 fluorescence intensity (a.u.).
“TCGTCCGATCCCCTAGCGTGGCCACCGATCCGCCCGTCCCCGGAGTCACCTAGTGCAG” was tested, and the binding signal was 3230 fluorescence intensity (a.u.).
For “GCGGAGGAGGCAAGGAGATCAGGCGGCAGAGGAAAGGGGCCGGAGTCACCTAGTGCAG”, the binding signal was 3280 fluorescence intensity (a.u.).
In the case of “CGCTGCGGGGAGTCGGCGCTTCGTCGGAGGCGGCGGGGCGCGGAGTCACCTAGTGCAG”, the binding signal is reported as 3230 fluorescence intensity (a.u.).
With “GGCTTCGCCGACGGTGGCTCGGGCGACGGCGATGCTGGGGCGGAGTCACCTAGTGCAG” the binding signal was 58600 fluorescence intensity (a.u.).
“TGCCACCGTGGCGGCCGGGCCGATCCCCTAGCTGACGTGGCGGAGTCACCTAGTGCAG” was tested, and the binding signal was 41900 fluorescence intensity (a.u.).
In the case of “CTGGTCGGCGCGGGCACGCGCTTGCGGAGGCTGGGGAGTCCGGAGTCACCTAGTGCAG”, the binding signal is reported as 39700 fluorescence intensity (a.u.).
For “GACGGGCGGCGGTGGGGCTGACGCGGGCGACGGAGGGGCTCGGAGTCACCTAGTGCAG”, the binding signal was 6720 fluorescence intensity (a.u.).
For “ACGGCATCGATCGATCGCGGGCGACGTGGCTGAGTGGCGGCGGAGTCACCTAGTGCAG”, the binding signal was 6420 fluorescence intensity (a.u.).
For “GAAAGTTGCTGCGAACATACGTGATGACGCGACTAAAGCTCGGAGTCACCTAGTGCAG”, the binding signal was 5210 fluorescence intensity (a.u.).
With “ATAGCCCAACTCGAATCAATCCACGTCTCCACCGTTCATCCGGAGTCACCTAGTGCAG” the binding signal was 3360 fluorescence intensity (a.u.).
“TCCGTCGCGATTCGCCACCTCGCCCTCGTCTCGTTTTAGCCGGAGTCACCTAGTGCAG” was tested, and the binding signal was 3450 fluorescence intensity (a.u.).
With “ATGCACTTCCTGTCACGGTCCGGCCCATCCTAGCTGCCGGCGGAGTCACCTAGTGCAG” the binding signal was 3290 fluorescence intensity (a.u.).
“AAACTTCTCTTCAGATAAAGATTTACTACCGTGTCAAATTCGGAGTCACCTAGTGCAG” was tested, and the binding signal was 3800 fluorescence intensity (a.u.).
For “CTCCGTCCACTGGACAGGGCAGAGGCTGCCTACCAGACACCGGAGTCACCTAGTGCAG”, the binding signal was 4640 fluorescence intensity (a.u.).
In the case of “GACAGTAGCAGCAGTGGACACGTCGATTTCGCAATTCGTGCGGAGTCACCTAGTGCAG”, the binding signal is reported as 5760 fluorescence intensity (a.u.).
For “GCCAGGCGACGCGACGAGTCAGCTCAGCTCGCGCCCGCGGCGGAGTCACCTAGTGCAG”, the binding signal was 3700 fluorescence intensity (a.u.).
For “GGCGAGCGCGGCGGAGGAGCGGCGGCGGGCGAGCGCGGCGCGGAGTCACCTAGTGCAG”, the binding signal was 8450 fluorescence intensity (a.u.).
With “GGCGCCAGCCCCGGTGCCGGGGAGTGTGGCGGAGCGGGAGCGGAGTCACCTAGTGCAG” the binding signal was 3910 fluorescence intensity (a.u.).
In the case of “GAGAGGGGAAGGGCGCTAGTAAGAAGCGCTAAGGGATGAGCGGAGTCACCTAGTGCAG”, the binding signal is reported as 3180 fluorescence intensity (a.u.).
“GAGGTACCGGCCGTACGCGCCGCGGAGGCGGACGTAGGGCCGGAGTCACCTAGTGCAG” was tested, and the binding signal was 31200 fluorescence intensity (a.u.).
“TGCTTAGCCGTGCGGCCCGTGCGGCGTCAATGGCGTGGCGCGGAGTCACCTAGTGCAG” was tested, and the binding signal was 4440 fluorescence intensity (a.u.).
With “GCGGCGGTGTCTCGCGCCGCCAGCCTACAAATGGGGAGAGCGGAGTCACCTAGTGCAG” the binding signal was 40300 fluorescence intensity (a.u.).
For “GAAGAGGGGAGGGAGCTCCAAAAGGGCGAGAAAGTAAGCGCGGAGTCACCTAGTGCAG”, the binding signal was 39400 fluorescence intensity (a.u.).
For “GGAGCGCGGACTCGCCGGCCAGCCGCGTCACGCGCTGGCGCGGAGTCACCTAGTGCAG”, the binding signal was 6650 fluorescence intensity (a.u.).
In the case of “TCCCGTGCAGCCGTGGCAGCCGCGCGCTGCTCGAGTCCGGCGGAGTCACCTAGTGCAG”, the binding signal is reported as 4470 fluorescence intensity (a.u.).
“GAGAGAGAGAGGGGACCAACTGAAAAGAGAGAGAAGCTAGCGGAGTCACCTAGTGCAG” was tested, and the binding signal was 31200 fluorescence intensity (a.u.).
For “CGAGAGGTACCGCGCGCTGCCGGCGGAGAAGCGGGCGAGGCGGAGTCACCTAGTGCAG”, the binding signal was 41500 fluorescence intensity (a.u.).
For “CGGTGGCAGCCCGGCGGCGTGGAGCGCGCTGCTTAGCGCGCGGAGTCACCTAGTGCAG”, the binding signal was 53600 fluorescence intensity (a.u.).
